The source made the active and inactive calls. The call rests on the fitted dose curve; in most records, active means well fitted curve in the direction sought with a large enough effect; inactive means no such curve, though single readings can be large or run the other way.
Biological target: Pyruvate kinase PKM (Homo sapiens) (UniProt P14618)
Assay: qHTS for Activators of Human Muscle Isoform 2 Pyruvate Kinase: Extended Characterization for Probe 2
Conditions: purified hPK-M2, Kinase-Glo ATP luminescence, 1 h
Procedure: Human pyruvate kinase muscle 2 (hPK-M2) enzyme was supplied as a highly purified (>95% pure) preparation from Harvard Medical School and assayed for its ability to generate ATP from ADP using phosphoenolpyruvate (PEP) as a substrate. ATP generation was detected in a coupled reaction by luciferase-mediated luminescence, an ATP-dependent process. […] The enzyme was assayed at an intermediate level of activity to screen for both inhibitors and activators. NIH Chemical Genomics Center [NCGC] NIH Molecular Libraries Probe Centers Network [MLPCN] MLPCN Grant: MH085679 Assay Submitter (PI): Matthew G. Vander Heiden, Harvard Medical School
Three uL of substrate mix (at r.t.) in assay buffer (50 mM Imidazole pH7.2, 50 mM KCl, 7 mM MgCl2, 0.01% Tween 20, 0.05% BSA) was dispensed into white solid bottom 1,536 well microtiter plates so that the final concentrations of substrates in the assay were 0.1 mM ADP and 0.5 mM PEP. 23 nL of compound were delivered by a pin tool and 1 uL of enzyme mix (final concentration of 0.1 nM) in assay buffer (4 degree Celsius) was added. Plates were incubated at room temperature for 1 hour. Two uL of detection mix (Kinase-Glo, Promega; at 4 degree Celsius protected from light) was added and luminescence read by a ViewLux (Perkin Elmer) at 1 second exposure/plate. Data were normalized to the uninhibited (column 3) and AC100 inhibition (no enzyme in column 2). To monitor activation, the first column contained a titration of the activator, NCGC00031955-03 (16-point 1:2 dilutions in duplicate starting at 57 uM) and the first 16 rows of column 4 contained 57 uM of NCGC00031955-03.

Chain of Pyruvate kinase PKM (Homo sapiens) (P14618 whole entry, looked up, canonical isoform): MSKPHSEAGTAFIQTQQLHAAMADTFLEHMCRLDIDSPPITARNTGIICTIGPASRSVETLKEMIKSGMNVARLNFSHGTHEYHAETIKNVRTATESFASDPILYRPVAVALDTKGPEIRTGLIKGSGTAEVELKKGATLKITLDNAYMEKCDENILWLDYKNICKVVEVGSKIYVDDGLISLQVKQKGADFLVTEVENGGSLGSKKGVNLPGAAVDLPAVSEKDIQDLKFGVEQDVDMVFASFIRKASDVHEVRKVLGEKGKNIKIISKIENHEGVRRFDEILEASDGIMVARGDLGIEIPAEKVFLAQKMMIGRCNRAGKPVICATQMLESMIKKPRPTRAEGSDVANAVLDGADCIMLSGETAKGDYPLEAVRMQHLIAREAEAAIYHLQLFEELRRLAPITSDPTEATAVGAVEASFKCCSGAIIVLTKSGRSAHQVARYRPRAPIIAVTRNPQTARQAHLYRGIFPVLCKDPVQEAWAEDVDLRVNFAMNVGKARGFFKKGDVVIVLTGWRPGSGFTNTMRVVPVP

Potency, active:
Cc1ccc(NS(=O)(=O)c2ccc3c(c2)CCC(=O)N3)cc1C 163 nM
COc1cccc(Cn2ncc3c4sc(S(C)=O)cc4n(C)c3c2=O)c1 (stereo not drawn) 73 nM
O=S(=O)(c1ccc2c(c1)OCCO2)N1CCN(S(=O)(=O)c2c(F)cccc2F)CC1 81.9 nM
